This is part of a sample that, as a whole, favours compounds with a hit. Of some 79,000 tested, about 15% had one in any assay. Cut-off read from the data, not from the text of the source: active = growth inhibition above about 70%; inactive = the rest.
Experiments:
[1] = NCI Yeast Anticancer Drug Screen. Data for the sgs1 mgt1 strain (AID 161);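 note: 0% = growth of cultures given vehicle only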; settings: S. cerevisiae sgs1 mgt1 strain, hits give high values
Outline: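 Yeast cells carrying a defined DNA-repair defect were exposed to test compounds. Growth inhibition was measured relative to vehicle-treated controls.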

[2] = NCI Yeast Anticancer Drug Screen. Data for the CLN2oe strain (AID 163);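 note: 0% = growth of vehicle-only control cultures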; settings: S. cerevisiae CLN2oe strain, hits give high values
Outline: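 Whole-cell yeast growth assay. A strain engineered for altered cell-cycle control received compound, and inhibition relative to vehicle-treated cultures was recorded.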

[3] = NCI Yeast Anticancer Drug Screen. Data for the cln2 rad14 strain (AID 165);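 note: 0% = growth equal to vehicle treated cultures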; settings: S. cerevisiae cln2 rad14 strain, hits give high values
Outline: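 Yeast strain cln2 rad14, bearing defects in cell cycle control and DNA repair, serves as the test system; values reflect growth inhibition compared with vehicle.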

[4] = NCI Yeast Anticancer Drug Screen. Data for the bub3 strain (AID 167); settings: S. cerevisiae bub3 mutant strain, hits give high values
Outline: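 Growth of a checkpoint-deficient yeast mutant is measured after compound exposure. Values represent inhibition relative to vehicle.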

[5] = NCI Yeast Anticancer Drug Screen. Data for the wt2 strain (AID 169);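 note: 0% = growth of vehicle-treated yeast cultures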; settings: S. cerevisiae wt2 strain growth inhibition, hits give high values
Outline: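 Treated yeast vs. vehicle-treated yeast: growth inhibition determined.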

[6] = NCI Yeast Anticancer Drug Screen. Data for the mlh1 strain (AID 171);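 note: 0% = growth of vehicle-treated control cultures of the same strain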; settings: S. cerevisiae mlh1 strain growth inhibition, hits give high values
Outline: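 A yeast strain with a defined genetic lesion serves as the test organism. Cultures receive compound or vehicle, and growth is measured.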

[7] = NCI Yeast Anticancer Drug Screen. Data for the sgs1 strain (AID 173);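 note: 0% = growth of vehicle-only control cultures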; settings: S. cerevisiae sgs1 mutant, hits give high values
Outline: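 A genetically defined yeast mutant is incubated with the test compound, and its growth is compared to that of the same strain given vehicle.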

[8] = NCI Yeast Anticancer Drug Screen. Data for the mlh1 rad18 strain (AID 175); settings: S. cerevisiae mlh1 rad18 strain growth inhibition, hits give high values
Outline: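 Steps: expose repair-defective yeast to compound; measure growth; express inhibition against vehicle-treated controls.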

[9] = NCI Yeast Anticancer Drug Screen. Data for the rad18 strain (AID 177); settings: S. cerevisiae rad18 mutant growth inhibition, hits give high values
Outline: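 Measured value is growth inhibition of a yeast strain bearing a DNA repair alteration, referenced to vehicle-treated cells.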

[10] = at 5.0 µM (retest, dose inferred, filed as 0.5)
[11] = at 50.0 µM (retest, dose inferred, filed as 5.0)

Measured: growth inhibition

Cc1ccc(NC(=O)CCC(=O)C(C)C(=O)c2ccccc2)c(C)c1 (configuration not stated)
inactive: [1]; [10] 5% | [1]; [11] 9% | [1]; at 50.0 µM 11.1% | [2]; at 1.2 µM -1% | [2]; at 3.7 µM 1% | [2]; at 11.0 µM 5% | [2]; at 33.0 µM 1% | [2]; at 100.0 µM 0% | [3]; [10] -3% | [3]; [11] 11% | [3]; at 50.0 µM -12.9% | [4]; at 1.2 µM -1% | [4]; at 3.7 µM -2% | [4]; [10] -15% | [4]; at 11.0 µM -2% | [4]; at 33.0 µM -5% | [4]; [11] -10% | [4]; at 50.0 µM 0.65% | [4]; at 100.0 µM -5% | [5]; at 1.2 µM -2% | [5]; at 3.7 µM -1% | [5]; at 11.0 µM -1% | [5]; at 33.0 µM -2% | [5]; at 100.0 µM -4% | [6]; at 1.2 µM -2% | [6]; at 3.7 µM -1% | [6]; at 11.0 µM -1% | [6]; at 33.0 µM -1% | [6]; at 100.0 µM 0% | [7]; at 1.2 µM 0% | [7]; at 3.7 µM -1% | [7]; at 11.0 µM -3% | [7]; at 33.0 µM -1% | [7]; at 100.0 µM -1% | [8]; [10] 6% | [8]; [11] 3% | [8]; at 50.0 µM 6.15% | [9]; at 1.2 µM -1% | [9]; at 3.7 µM -1% | [9]; at 11.0 µM -1% | [9]; at 33.0 µM -3% | [9]; at 100.0 µM -1%

Source: PubChem BioAssay (NCI)
